# Source: PubChem
# Sampled rows, rich in hits. Any-hit rate of the full collection: about 3.4%.
# MEKK2wt PB1 HTS: raises or lowers MEK5 binding to wildtype human MEKK2 PB1 domain; bead flow cytometry, Alexa488-MEK5 binding to MEKK2 WT; actives lie on both sides; binding response (% of control), % at 10 µM; hit rate 1.1% among 290,000; AID 1531; in the data active = binding response below about 67% or above about 130%
# NTR1 ag: agonists of human neurotensin receptor NTR1 | activation, % at 20 µM | NTR1-U2OS beta-arrestin-GFP spot imaging, agonist mode | hit rate 0.17% among 330,000 | P30989;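 active = activation at or above 40% of the spot to cytoplasm intensity ratio, with at least 20 cells analyzed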
# TMEM16A inh: inhibitors of mouse TMEM16A calcium-activated chloride channel; normalized B-score (activity score, 25-100; higher = stronger inhibition) at 10 µM; Q8BHY3; hit rate 1.2% among 310,000; AID 588511; HEK293 TMEM16A/YFP iodide influx fluorescence, ionomycin;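 active = ratio plate-corrected score three or more library SD toward inhibition, starting fluorescence score within five deviations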;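 note: score derived from kinetic fluorescence span divided by baseline fluorescence per well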
# Target sequence (Q8BHY3 whole entry, looked up): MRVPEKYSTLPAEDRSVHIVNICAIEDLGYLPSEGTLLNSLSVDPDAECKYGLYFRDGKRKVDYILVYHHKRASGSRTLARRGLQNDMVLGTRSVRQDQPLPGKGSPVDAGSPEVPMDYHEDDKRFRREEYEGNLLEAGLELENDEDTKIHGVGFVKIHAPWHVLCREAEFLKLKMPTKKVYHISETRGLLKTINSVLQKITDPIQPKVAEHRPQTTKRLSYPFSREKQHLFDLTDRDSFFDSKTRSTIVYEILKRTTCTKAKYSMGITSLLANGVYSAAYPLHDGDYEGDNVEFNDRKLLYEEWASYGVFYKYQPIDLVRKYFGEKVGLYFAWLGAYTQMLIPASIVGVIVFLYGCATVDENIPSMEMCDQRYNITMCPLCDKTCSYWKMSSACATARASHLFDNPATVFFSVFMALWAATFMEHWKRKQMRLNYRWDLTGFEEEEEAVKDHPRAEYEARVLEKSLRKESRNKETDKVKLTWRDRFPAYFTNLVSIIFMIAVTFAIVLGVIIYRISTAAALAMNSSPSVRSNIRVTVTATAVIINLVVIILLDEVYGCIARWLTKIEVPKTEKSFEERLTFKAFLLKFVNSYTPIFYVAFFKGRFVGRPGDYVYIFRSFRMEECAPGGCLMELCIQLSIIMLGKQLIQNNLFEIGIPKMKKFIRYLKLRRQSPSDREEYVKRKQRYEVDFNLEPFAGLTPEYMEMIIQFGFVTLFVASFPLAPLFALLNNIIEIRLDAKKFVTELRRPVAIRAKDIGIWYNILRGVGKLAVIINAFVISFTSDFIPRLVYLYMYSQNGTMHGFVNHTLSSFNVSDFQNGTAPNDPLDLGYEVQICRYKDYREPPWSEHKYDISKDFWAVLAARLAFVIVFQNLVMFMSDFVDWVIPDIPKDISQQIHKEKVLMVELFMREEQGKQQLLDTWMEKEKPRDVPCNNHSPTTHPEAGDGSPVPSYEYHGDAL
# MEKK2mut PB1 HTS: signal of MEK5 binding to mutant human MEKK2 PB1 domain. bead flow cytometry, Alexa488-MEK5 binding to MEKK2 mutant. percent response, % at 10 µM. hit rate 0.35% among 290,000; in the data active = percent response above about 24%, passing the limit was not always enough
# MEKK3 PB1 HTS: MEKK3-MEK5 PB1 interaction, increase or decrease | hit rate 1.4% among 290,000 | bead-based flow cytometry, Alexa488-MEK5 binding to MEKK3; actives lie on both sides; 0 = blocked by unlabeled MEK5, 100 = vehicle | binding response (% of control), % at 10 µM | AID 1529;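 active = binding response more than 3 SD above or below the average of its plate-row segment, actives on both sides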;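 note: Alexa488 bead fluorescence after subtracting the streptavidin-only scavenger bead signal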
# ANO1 activ: activates or potentiates the mouse TMEM16A chloride channel; Q8BHY3; HEK293 TMEM16A/YFP-H148Q/I152L, iodide quench fluorescence; hits give low values; B-score at 10 µM; hit rate 0.3% among 340,000; AID 623877;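 active = fluorescence-ratio B-score plate-corrected deviation score at least 3 library SD below zero, with starting fluorescence score within 5 deviations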;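 note: channel opened by trigger with iodide after compound preincubation; score built on the fluorescence ratio of max minus min over baseline; more negative score means more quench and so TMEM16A activation or potentiation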
# MEKK2wt confirm: raises or lowers MEK5 binding to wildtype human MEKK2, retest | shares compounds with MEKK3 PB1 HTS | bead flow cytometry, Alexa488-MEK5 binding to MEKK2 WT; actives lie on both sides | binding response (% of control), % at 10 µM | hit rate 2.4% among 5,900 | AID 1892; in the data active = binding response below about 16% or above about 210%; inactive = in between
# MEKK2mut confirm: signal of MEK5 binding to mutant human MEKK2, retest; percent response, % at 10 µM; bead flow cytometry, Alexa488-MEK5 binding to MEKK2 mutant; shares compounds with MEKK3 PB1 HTS; hit rate 2% among 5,900; in the data active = percent response mostly above about 71%, no sharp cut-off; inactive = mostly below about 38%;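 note: higher means compound restores mutant binding toward wildtype level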
# MEKK3 confirm: confirmation of inhibitors of MEK5 binding to human MEKK3. shares compounds with MEKK3 PB1 HTS. AID 1894. binding response (% of control), % at 10 µM. bead flow cytometry, Alexa488-MEK5 binding to MEKK3; hits give low values. hit rate 1.8% among 5,900;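 active = binding response below 72% of control, or above a set upper limit, though filed actives all read lower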;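 note: lower values mean stronger disruption of MEK5 binding to MEKK3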
# A number is an active result; i = inactive; nt = no result shown; [ ] = remark or other dose.
SMILES,MEKK2wt PB1 HTS,NTR1 ag,TMEM16A inh,MEKK2mut PB1 HTS,MEKK3 PB1 HTS,ANO1 activ,MEKK2wt confirm,MEKK2mut confirm,MEKK3 confirm
Cc1oc(-c2ccc(Cl)cc2)cc1C(=O)NC1CCN(Cc2ccccc2)CC1,175,i,i,i,i,i,i,i,i
Cc1cccc(CSc2nnc(CCCCCNC(=O)OC(C)(C)C)o2)c1,i,i,i,i,138.0,i,i,i,i
Cc1nc2ccccc2nc1N1CCCCC1,i,nt,nt,i,i,i,nt,nt,nt
COc1cccc(C(=O)N/N=c2\sc3ccccc3n2C)c1,i,i,i,i,i,i,nt,nt,nt
CCOC(=O)c1ccc(NC(=O)CSc2nnc(C3CCCCC3)n2C)cc1,i,i,i,i,126,i,i,i,i
C/C(=N/NC(=O)c1sc(NS(=O)(=O)c2ccccc2)nc1C)c1ccc(F)cc1,i,i,i,i,153,i,i,i,i
C=CCOc1ccc(C2NC(=S)NC3=C2CCc2ccccc23)cc1 (stereo unspecified),i,i,i,i,i,i,nt,nt,nt
N#Cc1cccc(S(=O)(=O)Nc2c(NC3CCCCC3)c3ccccc3oc2=O)c1,i,i,i,i,i,i,nt,nt,nt
Cc1ccc(CNC(=O)c2cc3c(C)nc4ccccc4c3o2)cc1,i,i,i,i,i,i,nt,nt,nt
CS(=O)(=O)N1N=C(c2ccc(Br)cc2)CC1c1ccc2c(c1)OCO2 (stereo unspecified),14,i,i,83,i,i,i,i,i
COc1ccc(NC(=O)c2ccc(CNc3c(N4CCCC4)c(=O)c3=O)cc2)cc1Cl,i,i,i,i,i,i,nt,nt,nt
CCN(C(=O)c1cn(C)c(=O)c2cc(OC)c(OC)cc12)c1cc(C)ccc1C,-2.0[inhibitor],i,i,i,1.0[inhibitor],i,i,i,i
CN(C)c1ccc([N+](=O)[O-])cc1C(=O)O,i,i,i,i,129.0,i,i,i,i
C#CCOCCOCCOCCNc1nc(N2CCN(C(=O)[C@H]([C@@H](C)CC)n3cc([C@@H](N)CO)nn3)CC2)nc(N2CCN(C(=O)[C@H](Cc3cc4ccccc4[nH]3)n3cc([C@@H](N)Cc4ccc(O)cc4)nn3)CC2)n1,155.0,i,i,i,i,nt,231.0,114.0,i
O=c1[nH]cnc2c1C1(CCCC1)Cc1ccccc1-2,i,i,i,i,i,i,nt,nt,nt
CCN(C(=O)CN1CCCCC1)C1(C)C(=O)c2ccccc2C1=O,i,i,i,i,140.0,i,i,i,i
O=C(N/C(=C/c1cccnc1)C(=O)N1CCCCCC1)c1ccccc1,i,i,i,i,i,i,nt,nt,nt
C#CCOCCOCCOCCNc1nc(N2CCN(C(=O)C([C@@H](C)CC)n3cc(C(N)COC(=O)C(F)(F)F)nn3)CC2)nc(N2CCN(C(=O)[C@H](CCCCN)n3cc(C(N)[C@H](C)CC)nn3)CC2)n1 (stereo partly specified),304.0,i,i,62.0,i,nt,237.0,86.0,i
CN(Cc1ccccc1)c1ccc([N+](=O)[O-])cc1C(=O)O,i,i,i,i,i,i,nt,nt,nt
O=C(N/N=C/c1cccnc1)c1ccccc1[N+](=O)[O-],i,i,i,i,58[inhibitor],i,i,i,i
CCOC(=O)N1CCC(NC(=O)C2=CCN(S(=O)(=O)c3ccc(OC)cc3)CC2)CC1,i,i,i,i,128,i,i,i,i
Cc1nn(S(=O)(=O)c2cccs2)c(C)c1Sc1ccccc1,i,nt,nt,i,i,nt,nt,nt,nt
CN(C)c1ccc(/C=N/NC(=O)c2ccco2)cc1,i,i,i,i,130,i,i,i,i
Cc1ccc(NC(=O)CN2C(=O)C(=O)N(C3CCCC3)C2=O)cc1Cl,nt,i,nt,nt,nt,i,nt,nt,nt
O=C(COC(=O)COc1ccccc1)Nc1ccccc1OC(F)F,i,i,i,i,72[inhibitor],i,i,i,i
SMILES,MEKK2wt PB1 HTS,NTR1 ag,TMEM16A inh,MEKK2mut PB1 HTS,MEKK3 PB1 HTS,ANO1 activ,MEKK2wt confirm,MEKK2mut confirm,MEKK3 confirm
CCOC(=O)C1CCN(C(=O)c2ccc(S(=O)(=O)Nc3ccccc3Cl)cc2)CC1,nt,i,nt,nt,nt,i,nt,nt,nt
CN(C)CCN1CCc2ccccc21,144,i,i,i,i,i,i,i,i
O=C(CSc1ccc(-c2ccco2)nn1)NCc1ccccc1Cl,i,i,i,i,135,i,i,i,i
O=C(O)c1ccc(CNCc2cccc(Oc3ccccc3)c2)cc1,i,i,i,i,i,i,nt,nt,nt
CCc1ccccc1NC(=O)COc1ccc2c(=O)c(Oc3cc(C)ccc3C)coc2c1,i,i,i,i,i,i,nt,nt,nt
CCOC(=O)c1nnn2c1nc(SCC(C)=O)c1ccccc12,138.0,i,i,i,132.0,i,i,i,i
C=CCOc1c2ccc(C(=O)NCCc3ccc(C)cc3)cc2nn1C,i,i,i,i,126,i,i,i,i
COc1ccc(C)cc1NC(=O)COC(C)=O,i,i,i,i,74.0[inhibitor],i,i,i,i
COc1ccc(CCNCC(O)COc2cccc(Br)c2)cc1 (stereo unspecified),i,i,i,i,i,i,nt,nt,nt
C#CCOCCOCCOCCNc1nc(N2CCN(C(=O)[C@H]([C@@H](C)CC)n3cc(CCCN=C(N)N)nn3)CC2)nc(N2CCN(C(=O)[C@H]([C@@H](C)CC)n3cc(CCCN=C(N)N)nn3)CC2)n1,164,i,nt,i,i,nt,i,i,i
O=C(CC(Nc1cccc(Cl)c1Cl)C(=O)O)c1ccccc1 (stereo unspecified),i,i,i,i,i,i,nt,nt,nt
Cc1ccc(-c2cc(-c3ccc(C)cc3O)[nH]n2)cc1,i,i,i,i,i,i,nt,nt,nt
O=C(NCCCN1CCCC1)c1cc(Sc2ccc(F)cc2)nc2ccccc12,i,i,i,i,133,i,i,i,i
C#CCOCCOCCOCCNc1nc(N2CCN(C(=O)C(Cc3ccc(O)cc3)n3cc(C(N)CC(C)C)nn3)CC2)nc(N2CCN(C(=O)C(Cc3cc4ccccc4[nH]3)n3cc(C(N)Cc4ccc(O)cc4)nn3)CC2)n1 (stereo unspecified),258.0,i,i,112.0,i,nt,221.0,86.0,i
Cc1ccc(CSc2nnc(CCCCCNC(=O)OC(C)(C)C)o2)cc1,i,i,i,i,i,i,nt,nt,nt
CCN(CC)C(=O)CSc1nnc(NC(=O)CCc2ccccc2)s1,i,i,i,i,156,i,i,i,i
Cc1ccc(-c2nnc(-n3nc(C)cc3C)c3ccccc23)cc1,i,i,i,i,137,i,i,i,i
COc1ccc2cc3cc(C(=O)NC(C)C)oc3nc2c1,i,i,i,i,124,i,i,i,i
